According to PubChem BioAssay (NCI):
The panel holds about 79,000 compounds, 15% with a hit somewhere; the sample as a whole holds those more often. Values without a mark were called inactive. Active and inactive are the calls of the source. Rule as the data show it: active = growth inhibition above about 70%; inactive = the rest.

Legend:
[1] = NCI Yeast Anticancer Drug Screen. Data for the rad50 strain (AID 155);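 also: 0% = growth of vehicle-only cultures of the same strain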; details: S. cerevisiae rad50 strain growth inhibition, active compounds read high
In short: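 Relative growth inhibition (compound vs vehicle) was measured in yeast with a defined repair-gene alteration.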

[2] = NCI Yeast Anticancer Drug Screen. Data for the mec2-1 strain (AID 157); details: S. cerevisiae mec2-1 strain, active compounds read high
In short: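 mec2-1 yeast strain, carrying an alteration in DNA damage repair or cell cycle control, was exposed to compounds; growth inhibition was measured relative to vehicle-treated controls.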

[3] = NCI Yeast Anticancer Drug Screen. Data for the sgs1 mgt1 strain (AID 161);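 also: 0% = growth of cultures given vehicle only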; details: S. cerevisiae sgs1 mgt1 strain, active compounds read high
In short: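 Compounds are added to genetically altered yeast, and growth is compared with cultures given vehicle alone to give percent inhibition.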

[4] = NCI Yeast Anticancer Drug Screen. Data for the cln2 rad14 strain (AID 165);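 also: 0% = growth equal to vehicle treated cultures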; details: S. cerevisiae cln2 rad14 strain, active compounds read high
In short: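 Yeast carrying cln2 and rad14 alterations (cell cycle control and DNA damage repair) were exposed to compounds. Growth inhibition was measured against vehicle-treated controls.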

[5] = NCI Yeast Anticancer Drug Screen. Data for the bub3 strain (AID 167); details: S. cerevisiae bub3 mutant strain, active compounds read high
In short: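 Screening used yeast with an engineered genetic alteration affecting cell cycle control. Compound-exposed cultures were compared with vehicle cultures, and reduced growth was taken as inhibition.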

[6] = NCI Yeast Anticancer Drug Screen. Data for the mlh1 rad18 strain (AID 175); details: S. cerevisiae mlh1 rad18 strain growth inhibition, active compounds read high
In short: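 Growth inhibition of the yeast strain was measured after compound exposure and expressed relative to vehicle-treated controls. The strain carries defined defects in DNA damage repair.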

[7] = at 5.0 µM (retest, dose inferred, filed as 0.5)
[8] = at 50.0 µM (retest, dose inferred, filed as 5.0)

Compound: CCC(CC)COC(=O)c1ccc(O)c(O)c1
- growth inhibition [1, 7]: -6%
- growth inhibition [1, 8]: 91% (active)
- growth inhibition ([1]; at 50.0 µM): 98.8% (active)
- growth inhibition [2, 7]: -5%
- growth inhibition [2, 8]: 72% (active)
- growth inhibition ([2]; at 50.0 µM): 99.2% (active)
- growth inhibition [3, 7]: -2%
- growth inhibition [3, 8]: 91% (active)
- growth inhibition ([3]; at 50.0 µM): 48.1%
- growth inhibition [4, 7]: -14%
- growth inhibition [4, 8]: 98% (active)
- growth inhibition ([4]; at 50.0 µM): 99.1% (active)
- growth inhibition [5, 7]: 1%
- growth inhibition [5, 8]: 99% (active)
- growth inhibition ([5]; at 50.0 µM): 99.1% (active)
- growth inhibition [6, 7]: -6%
- growth inhibition [6, 8]: 99% (active)
- growth inhibition ([6]; at 50.0 µM): 98.9% (active)

Compound: CCOC(=O)C(C(C)=O)C1=C(Cl)C(=O)c2ccccc2C1=O (stereo not given)
- growth inhibition [1, 7]: 94% (active)
- growth inhibition [1, 8]: 100% (active)
- growth inhibition ([1]; at 50.0 µM): 99.3% (active)
- growth inhibition [2, 7]: 89% (active)
- growth inhibition [2, 8]: 100% (active)
- growth inhibition ([2]; at 50.0 µM): 99.5% (active)
- growth inhibition [3, 7]: 96% (active)
- growth inhibition [3, 8]: 100% (active)
- growth inhibition ([3]; at 50.0 µM): 99.5% (active)
- growth inhibition [4, 7]: 77% (active)
- growth inhibition [4, 8]: 100% (active)
- growth inhibition ([4]; at 50.0 µM): 89.7% (active)
- growth inhibition [5, 7]: 96% (active)
- growth inhibition [5, 8]: 100% (active)
- growth inhibition ([5]; at 50.0 µM): 97.5% (active)
- growth inhibition [6, 7]: 84% (active)
- growth inhibition [6, 8]: 99% (active)
- growth inhibition ([6]; at 50.0 µM): 99.3% (active)

Compound: CN(C)CC1CC/C(=C\c2ccc(O)cc2)C1=O (stereo not given)
- growth inhibition [1, 7]: 11%
- growth inhibition [1, 8]: 78% (active)
- growth inhibition ([1]; at 50.0 µM): 89.2% (active)
- growth inhibition [2, 7]: -19%
- growth inhibition [2, 8]: 98% (active)
- growth inhibition ([2]; at 50.0 µM): 93.7% (active)
- growth inhibition [3, 7]: -4%
- growth inhibition [3, 8]: 98% (active)
- growth inhibition ([3]; at 50.0 µM): 91.6% (active)
- growth inhibition [4, 7]: 24%
- growth inhibition [4, 8]: 53%
- growth inhibition ([4]; at 50.0 µM): 77.6% (active)
- growth inhibition [5, 7]: -26%
- growth inhibition [5, 8]: 97% (active)
- growth inhibition ([5]; at 50.0 µM): 91.9% (active)
- growth inhibition [6, 7]: 19%
- growth inhibition [6, 8]: 92% (active)
- growth inhibition ([6]; at 50.0 µM): 90.6% (active)

Compound: CN(C)CCCNc1ccc(O)c2sc3ccccc3c(=O)c12
- growth inhibition [1, 7]: 4%
- growth inhibition [1, 8]: 14%
- growth inhibition ([1]; at 50.0 µM): 69.7%
- growth inhibition [2, 7]: -5%
- growth inhibition [2, 8]: 33%
- growth inhibition ([2]; at 50.0 µM): 34.6%
- growth inhibition [3, 7]: -5%
- growth inhibition [3, 8]: 20%
- growth inhibition ([3]; at 50.0 µM): 63.6%
- growth inhibition [4, 7]: -3%
- growth inhibition [4, 8]: -11%
- growth inhibition ([4]; at 50.0 µM): 15.6%
- growth inhibition [5, 7]: 5%
- growth inhibition [5, 8]: 25%
- growth inhibition ([5]; at 50.0 µM): 24.4%
- growth inhibition [6, 7]: 0%
- growth inhibition [6, 8]: 23%
- growth inhibition ([6]; at 50.0 µM): 72% (active)

Compound: O=C1c2ccccc2-c2ccccc2C(=O)C1(Br)Br
- growth inhibition [1, 7]: -5%
- growth inhibition [1, 8]: 8%
- growth inhibition ([1]; at 50.0 µM): 89.8% (active)
- growth inhibition [2, 7]: -1%
- growth inhibition [2, 8]: -5%
- growth inhibition ([2]; at 50.0 µM): 91.1% (active)
- growth inhibition [3, 7]: 3%
- growth inhibition [3, 8]: -11%
- growth inhibition ([3]; at 50.0 µM): 88.3% (active)
- growth inhibition [4, 7]: -8%
- growth inhibition [4, 8]: -4%
- growth inhibition ([4]; at 50.0 µM): 47.3%
- growth inhibition [5, 7]: -7%
- growth inhibition [5, 8]: -18%
- growth inhibition ([5]; at 50.0 µM): 66.7%
- growth inhibition [6, 7]: 0%
- growth inhibition [6, 8]: -7%
- growth inhibition ([6]; at 50.0 µM): 96.4% (active)

Compound: S=C1Nc2cnc3ccccc3c2SC1c1ccccc1 (stereo not given)
- growth inhibition [1, 7]: -5%
- growth inhibition [1, 8]: 98% (active)
- growth inhibition ([1]; at 50.0 µM): 87% (active)
- growth inhibition [2, 7]: 7%
- growth inhibition [2, 8]: 98% (active)
- growth inhibition ([2]; at 50.0 µM): 92% (active)
- growth inhibition [3, 7]: -15%
- growth inhibition [3, 8]: 98% (active)
- growth inhibition ([3]; at 50.0 µM): 87.8% (active)
- growth inhibition [4, 7]: -9%
- growth inhibition [4, 8]: 98% (active)
- growth inhibition ([4]; at 50.0 µM): 90.3% (active)
- growth inhibition [5, 7]: -8%
- growth inhibition [5, 8]: 98% (active)
- growth inhibition ([5]; at 50.0 µM): 90.8% (active)
- growth inhibition [6, 7]: 4%
- growth inhibition [6, 8]: 98% (active)
- growth inhibition ([6]; at 50.0 µM): 85.3% (active)

Compound: Clc1ccc(CN2CCCN(Cc3ccc(Cl)cc3)C2C2CCC=CO2)cc1 (stereo not given)
- growth inhibition [1, 7]: 4%
- growth inhibition [1, 8]: 19%
- growth inhibition ([1]; at 50.0 µM): 66.1%
- growth inhibition [2, 7]: -18%
- growth inhibition [2, 8]: 17%
- growth inhibition ([2]; at 50.0 µM): 24.5%
- growth inhibition [3, 7]: -17%
- growth inhibition [3, 8]: 42%
- growth inhibition ([3]; at 50.0 µM): 72.6% (active)
- growth inhibition [4, 7]: -4%
- growth inhibition [4, 8]: 7%
- growth inhibition ([4]; at 50.0 µM): 46.9%
- growth inhibition [5, 7]: 6%
- growth inhibition [5, 8]: 17%
- growth inhibition ([5]; at 50.0 µM): 56.3%
- growth inhibition [6, 7]: -14%
- growth inhibition [6, 8]: 36%
- growth inhibition ([6]; at 50.0 µM): 45%

Compound: NC(N)=N/N=C/c1ccc([N+](=O)[O-])o1
- growth inhibition [1, 7]: 11%
- growth inhibition [1, 8]: 22%
- growth inhibition ([1]; at 50.0 µM): 66%
- growth inhibition [2, 7]: 4%
- growth inhibition [2, 8]: 13%
- growth inhibition ([2]; at 50.0 µM): 49%
- growth inhibition [3, 7]: 3%
- growth inhibition [3, 8]: 16%
- growth inhibition ([3]; at 50.0 µM): 70.2% (active)
- growth inhibition [4, 7]: 3%
- growth inhibition [4, 8]: 7%
- growth inhibition ([4]; at 50.0 µM): 25.2%
- growth inhibition [5, 7]: 6%
- growth inhibition [5, 8]: 39%
- growth inhibition ([5]; at 50.0 µM): 28.7%
- growth inhibition [6, 7]: 10%
- growth inhibition [6, 8]: 23%
- growth inhibition ([6]; at 50.0 µM): 61.4%

Compound: CCCCCCCCCCCCCCCCOP(=O)([O-])OCC[N+](C)(C)C
- growth inhibition [1, 7]: 99% (active)
- growth inhibition [1, 8]: 99% (active)
- growth inhibition ([1]; at 50.0 µM): 99.8% (active)
- growth inhibition [2, 7]: 99% (active)
- growth inhibition [2, 8]: 100% (active)
- growth inhibition ([2]; at 50.0 µM): 99.6% (active)
- growth inhibition [3, 7]: 66%
- growth inhibition [3, 8]: 100% (active)
- growth inhibition ([3]; at 50.0 µM): 99.6% (active)
- growth inhibition [4, 7]: 97% (active)
- growth inhibition [4, 8]: 99% (active)
- growth inhibition ([4]; at 50.0 µM): 99.2% (active)
- growth inhibition [5, 7]: 99% (active)
- growth inhibition [5, 8]: 99% (active)
- growth inhibition ([5]; at 50.0 µM): 99.7% (active)
- growth inhibition [6, 7]: 98% (active)
- growth inhibition [6, 8]: 99% (active)
- growth inhibition ([6]; at 50.0 µM): 99.8% (active)

Compound: CN(CC(=O)O)c1ncc2c(n1)-c1ccccc1OC2
- growth inhibition [1, 7]: 17%
- growth inhibition [1, 8]: 13%
- growth inhibition ([1]; at 50.0 µM): 48.6%
- growth inhibition [2, 7]: 8%
- growth inhibition [2, 8]: 12%
- growth inhibition ([2]; at 50.0 µM): 57.1%
- growth inhibition [3, 7]: 6%
- growth inhibition [3, 8]: 17%
- growth inhibition ([3]; at 50.0 µM): -21%
- growth inhibition [4, 7]: 14%
- growth inhibition [4, 8]: 18%
- growth inhibition ([4]; at 50.0 µM): -23.5%
- growth inhibition [5, 7]: 12%
- growth inhibition [5, 8]: 15%
- growth inhibition ([5]; at 50.0 µM): -28.1%
- growth inhibition [6, 7]: 14%
- growth inhibition [6, 8]: 10%
- growth inhibition ([6]; at 50.0 µM): -55.2%
